# The source made the active and inactive calls. Cut-off read from the data, not from the text of the source, unless noted: active = inhibition above about 80%; inactive = the rest.
# Experiments:
# [1] = sensitizers of A549 cells to miR-34 induction, primary screen, imaging, A549 dox-inducible miR-34, nuclei and caspase counts (AID 1347080;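 active = compounds whose cell count with miR-34 switched on is under 0.7 times the count with it off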); details: A549 miR-34 inducible, Hoechst nuclei count, 48 h
# [2] = survival rescue of mitochondrial mutant cells in low glucose, primary screen, MELAS cybrids, Rieske KO mouse fibroblasts, CellTiter-Glo (AID 1508586;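 active = mean z-score across replicates of 1.96 or higher in either the MELAS or the Rieske mutant cell line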;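 note: z relative to plate mean and SD of compound and empty wells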)
# [3] = LFS_MB_P medulloblastoma growth inhibition, cell-based, chromothripsis tumors, cisplatin or BGB combos (AID 1671449); details: LFS_MB_P medulloblastoma cells;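 note: cells exposed for 96 hours; 0% = vehicle DMSO and 100% = killing by high DMSO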
# [4] = HDN33 neuroblastoma growth inhibition, cell-based, chromothripsis tumors, cisplatin or BGB combos (AID 1671450); details: HDN33 neuroblastoma cells, stronger effect = higher value;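 note: cells exposed to compound for four days; 0% = vehicle DMSO and 100% = cell killing by high DMSO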
# [5] = ICB984 medulloblastoma cell growth inhibition, synergistic combos for chromothripsis tumors, cisplatin or BGB combos (AID 1671451; call rule not given here;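 note: cells exposed for 96 hours before readout; 0% = vehicle DMSO and 100% = killing by high DMSO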); details: ICB984 medulloblastoma cells, drug combinations, stronger effect = higher value
# [6] = LFS_MB_1R medulloblastoma cell growth inhibition, synergistic combos for chromothripsis tumors, cisplatin or BGB combos (AID 1671452); details: LFS_MB_1R medulloblastoma cells, stronger effect = higher value;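 note: cells exposed for 96 hours before readout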
# [7] = HTB85 osteosarcoma cell growth inhibition, synergistic combos for chromothripsis tumors, BGB or cisplatin IC20 combos (AID 1671453); details: HTB85 osteosarcoma cells, drug combinations, stronger effect = higher value;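 note: cells exposed for 96 hours before readout; 0% = vehicle DMSO and 100% = high DMSO killing control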
# [8] = CRL2098 osteosarcoma cell growth inhibition, synergistic combos for chromothripsis tumors, BGB or cisplatin IC20 combos (AID 1671454); details: CRL2098 osteosarcoma cells, drug combinations, stronger effect = higher value;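 note: cells exposed for 96 h before readout; 0% = vehicle DMSO and 100% = killing by high DMSO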
# [9] = HD-MB03 medulloblastoma cell growth inhibition, synergistic combos for chromothripsis tumors, BGB or cisplatin IC20 combos (AID 1671455; in the data active = inhibition above about 83%;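 note: 0% = vehicle DMSO and 100% = high DMSO as cytotoxic control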); details: HD-MB03 medulloblastoma cells, stronger effect = higher value
# [10] = UWB1.289 ovarian carcinoma cell growth inhibition, synergistic combos for chromothripsis tumors, BGB or cisplatin combos (AID 1671456); details: UWB1.289 ovarian carcinoma cells, stronger effect = higher value;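 note: cells exposed to compound for four days; 0% = vehicle DMSO and 100% = killing by high DMSO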
# [11] = LFS_MB_2R medulloblastoma cell growth inhibition, synergistic combos for chromothripsis tumors, cisplatin combos (AID 1671457); details: LFS_MB_2R medulloblastoma cells, stronger effect = higher value;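 note: cells exposed to compound for four days before readout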
# [12] = MDA-MB-436 breast carcinoma cell growth inhibition, synergistic combos for chromothripsis tumors, BGB or cisplatin combos (AID 1671458; call rule not given here;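 note: cells exposed for 96 hours; 0% = vehicle DMSO and 100% = killing by high DMSO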); details: MDA-MB-436 breast carcinoma growth inhibition, drug combinations, stronger effect = higher value
# [13] = UWB1.289_BRCA1 ovarian cancer growth, cell-based, BGB or cisplatin combinations (AID 1671459); details: UWB1.289 BRCA1 ovarian carcinoma, drug combinations, stronger effect = higher value
# [14] = human astrocyte viability loss, single and combined drugs, cytotoxicity control for chromothriptic childhood tumor combination screen, cell-based, BGB or cisplatin IC20 combos (AID 1671460); details: Human astrocytes, drug combinations, stronger effect = higher value;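 note: cells exposed to compounds for 96 hours before viability readout; 0% = vehicle and 100% = killing control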
# [15] = growth inhibition of BT084 medulloblastoma cells, cell-based, ICGC_MB145, cisplatin and BGB IC40 combos (AID 1671461); details: drug combinations, stronger effect = higher value;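 note: cells exposed to drugs for 96 hours; 0% = vehicle DMSO and 100% = high DMSO full killing control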
# [16] = growth inhibition of RCMB18 medulloblastoma cells, cell-based, cisplatin and BGB IC40 combos (AID 1671462); details: stronger effect = higher value;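 note: cells exposed to compound for four days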
# [17] = growth inhibition of CRL1545 osteosarcoma cells, cell-based, cisplatin and BGB IC20 combos (AID 1671464); details: stronger effect = higher value;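 note: cells exposed to compound for 96 hours before readout; 0% = vehicle DMSO and 100% = high DMSO killing control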
# [18] = stronger effect = lower value, cell number ratio, induced over uninduced
# [19] = measured here: relative caspase fold change +Dox/-Dox
# [20] = measured here: total cells with miR-34 induction, stronger effect = lower value
# [21] = measured here: total cells without miR-34 induction
# [22] = MELAS cybrid survival, CellTiter-Glo 48 h, stronger effect = higher value
# [23] = Rieske KO mouse fibroblast survival, CellTiter-Glo 72 h
# [24] = at 0.5 µM, stronger effect = higher value
# [25] = measured here: combination with BGB IC20, at 0.005 µM
# [26] = measured here: combination with BGB IC40, at 0.005 µM
# [27] = measured here: combination with BGB IC40, at 0.05 µM
# [28] = measured here: combination with cisplatin, at 0.5 µM, stronger effect = higher value
# [29] = measured here: combination with cisplatin, at 5 µM, stronger effect = higher value
# [30] = measured here: with BGB IC20 combination, at 0.5 µM
# [31] = measured here: with cisplatin IC20 combination, at 0.5 µM
# [32] = measured here: 5 uM single agent, at 5 µM
# [33] = measured here: combination with cisplatin, at 0.5 µM
# [34] = measured here: combination with cisplatin, at 5 µM
# [35] = measured here: with BGB IC20, at 0.5 µM
# [36] = measured here: with BGB IC20, at 5 µM
# [37] = measured here: with cisplatin IC20, at 0.5 µM
# [38] = measured here: with cisplatin IC20, at 5 µM
# [39] = measured here: combination with BGB at IC20, at 0.5 µM
# [40] = measured here: combination with cisplatin at IC20, at 0.5 µM
# [41] = measured here: combo with BGB at IC20, at 0.5 µM
# [42] = measured here: combo with cisplatin at IC20, at 0.5 µM
# [43] = measured here: inhibition with BGB combination, at 0.05 µM
# [44] = measured here: inhibition with cisplatin combination, at 0.05 µM
# [45] = measured here: BGB combination, at 0.5 µM
# [46] = measured here: BGB combination, at 5 µM
# [47] = measured here: cisplatin combination, at 0.5 µM
# [48] = measured here: cisplatin combination, at 5 µM
# [49] = BGB combination, concentration series, at 5 µM
# [50] = cisplatin combination, concentration series, at 5 µM
# [51] = measured here: combo with BGB IC20, at 0.5 µM
# [52] = measured here: combo with cisplatin IC20, at 0.5 µM
# [53] = cisplatin combination, at 0.5 µM
# [54] = measured here: BGB IC40 combination 0.05 uM, at 0.05 µM
# [55] = measured here: BGB IC40 combination, at 0.05 µM
structure (smiles),measurement,setting,value
Cc1cc(C#N)cc(C)c1Oc1nc(Nc2ccc(C#N)cc2)nc(N)c1Br,fold change,[1]; [18],0.85 (inactive)
same,fold change,[1]; [19],2.01
same,cell count,[1]; [20],3910
same,cell count,[1]; [21],4600
same,z-score,[2]; [22],0.252 (inactive)
same,z-score,[2]; [23],-0.21
same,inhibition,[3]; [24],-6.54% (inactive)
same,inhibition,[3]; [25],-10%
same,inhibition,[3]; [26],-30.6%
same,inhibition,[3]; [27],-26%
same,inhibition,[3]; [28],-19.3%
same,inhibition,[3]; [29],-60.9%
same,inhibition,"[4]; BGB combo, at 5 µM",-14.1%
same,inhibition,[4]; at 0.5 µM,-5.11% (inactive)
same,inhibition,"[4]; cisplatin combo, at 5 µM",-9.1%
same,inhibition,[4]; [30],-9.33%
same,inhibition,[4]; [31],0.249%
same,inhibition,"[4]; single agent, at 5 µM",-3.14%
same,inhibition,"[5]; BGB IC20 combo, at 0.005 µM",-6.67%
same,inhibition,"[5]; BGB IC40 combo, at 0.005 µM",-12.8%
same,inhibition,"[5]; BGB IC40 combo, at 0.05 µM",-9.57%
same,inhibition,[5]; at 0.5 µM,-33.3% (inactive)
same,inhibition,"[5]; cisplatin combo, at 0.05 µM",-12.6%
same,inhibition,"[5]; cisplatin combo, at 0.5 µM",-45.3%
same,inhibition,"[5]; cisplatin combo, at 5 µM",-4.46%
same,inhibition,[5]; [32],-18.9%
same,inhibition,[6]; at 0.5 µM,-14.8% (inactive)
same,inhibition,[6]; [27],-38.9%
same,inhibition,[6]; [33],-11.1%
same,inhibition,[6]; [34],-7.4%
same,inhibition,[7]; at 0.5 µM,-2.4% (inactive)
same,inhibition,[7]; [35],-12.9%
same,inhibition,[7]; [36],-34.8%
same,inhibition,[7]; [37],-9.12%
same,inhibition,[7]; [38],-37.6%
same,inhibition,"[7]; single agent, at 5 µM",-5.74%
same,inhibition,[8]; at 0.5 µM,-46.8% (inactive)
same,inhibition,[8]; [39],-26.7%
same,inhibition,[8]; [40],-48.1%
same,inhibition,[9]; at 0.5 µM,-1.6% (inactive)
same,inhibition,[9]; [41],6.5%
same,inhibition,[9]; [42],-1.27%
same,inhibition,[10]; at 0.5 µM,1.48% (inactive)
same,inhibition,[10]; [43],-24.8%
same,inhibition,[10]; [44],0.893%
same,inhibition,[11]; at 0.5 µM,-10.7% (inactive)
same,inhibition,[11]; [33],-24.9%
same,inhibition,[11]; [34],-73.7%
same,inhibition,[12]; at 0.5 µM,-26.8% (inactive)
same,inhibition,[12]; [45],-22.5%
same,inhibition,[12]; [46],-28.6%
same,inhibition,[12]; [47],-43.6%
same,inhibition,[12]; [48],-39.5%
same,inhibition,[13]; [49],11.2%
same,inhibition,[13]; at 0.5 µM,1.32% (inactive)
same,inhibition,[13]; [50],2.3%
same,inhibition,[14]; at 0.5 µM,3.72% (inactive)
same,inhibition,[14]; [51],14%
same,inhibition,[14]; [52],-7.51%
same,inhibition,[15]; at 0.5 µM,-18% (inactive)
same,inhibition,[15]; [53],-20.9%
same,inhibition,"[15]; cisplatin combination, at 5 µM",-30.7%
same,inhibition,[15]; [54],7.73%
same,inhibition,"[15]; single agent, at 5 µM",-20.3%
same,inhibition,[16]; at 0.5 µM,-32.5% (inactive)
same,inhibition,"[16]; cisplatin combo, at 5 µM",-24.1%
same,inhibition,[16]; [55],-39.7%
same,inhibition,[16]; [33],-23%
same,inhibition,"[16]; single agent, at 5 µM",-29.9%
same,inhibition,[17]; at 0.5 µM,0.47% (inactive)
same,inhibition,[17]; [30],4.81%
same,inhibition,[17]; [31],-4%
same,inhibition,"[17]; single agent, at 0.05 µM",-33.2%
same,inhibition,"[17]; single agent, at 5 µM",12%
CC1OC(n2cc(F)c(=O)[nH]c2=O)C(O)C1O (stereo not drawn),fold change,[1]; [18],0.451 (active)
same,fold change,[1]; [19],2.09
same,cell count,[1]; [20],2920
same,cell count,[1]; [21],6480
same,z-score,[2]; [22],-0.306 (inactive)
same,z-score,[2]; [23],0.652
same,inhibition,[3]; [24],-9.42% (inactive)
same,inhibition,[3]; [25],-7.8%
same,inhibition,[3]; [26],-40.7%
same,inhibition,[3]; [27],-29.6%
same,inhibition,[3]; [28],-29.8%
same,inhibition,[3]; [29],-27.3%
same,inhibition,"[4]; BGB combo, at 5 µM",-8.24%
same,inhibition,[4]; at 0.5 µM,-30.6% (inactive)
same,inhibition,"[4]; cisplatin combo, at 5 µM",-12.9%
same,inhibition,[4]; [30],-22.1%
same,inhibition,[4]; [31],-19.8%
same,inhibition,"[4]; single agent, at 5 µM",-20.3%
same,inhibition,"[5]; BGB IC20 combo, at 0.005 µM",-5.88%
same,inhibition,"[5]; BGB IC40 combo, at 0.005 µM",-26.6%
same,inhibition,"[5]; BGB IC40 combo, at 0.05 µM",-7.54%
same,inhibition,[5]; at 0.5 µM,-15.5% (inactive)
same,inhibition,"[5]; cisplatin combo, at 0.05 µM",-10.5%
same,inhibition,"[5]; cisplatin combo, at 0.5 µM",-3.76%
same,inhibition,"[5]; cisplatin combo, at 5 µM",-40.8%
same,inhibition,[5]; [32],-21.2%
same,inhibition,[6]; at 0.5 µM,-23.1% (inactive)
same,inhibition,[6]; [27],-35.1%
same,inhibition,[6]; [33],-21.6%
same,inhibition,[6]; [34],-58.4%
same,inhibition,[7]; at 0.5 µM,-23.8% (inactive)
same,inhibition,[7]; [35],-38.6%
same,inhibition,[7]; [36],-31%
same,inhibition,[7]; [37],-26.6%
same,inhibition,[7]; [38],-40.3%
same,inhibition,"[7]; single agent, at 5 µM",-22%
same,inhibition,[8]; at 0.5 µM,-5.43% (inactive)
same,inhibition,[8]; [39],-21.1%
same,inhibition,[8]; [40],-73.9%
same,inhibition,[9]; at 0.5 µM,-15.3% (inactive)
same,inhibition,[9]; [41],-17.8%
same,inhibition,[9]; [42],-10.3%
same,inhibition,[10]; at 0.5 µM,-6.51% (inactive)
same,inhibition,[10]; [43],-35.5%
same,inhibition,[10]; [44],-17.5%
same,inhibition,[11]; at 0.5 µM,-17.7% (inactive)
same,inhibition,[11]; [33],-12.9%
same,inhibition,[11]; [34],-95.4%
same,inhibition,[12]; at 0.5 µM,-32.6% (inactive)
same,inhibition,[12]; [45],-38.6%
same,inhibition,[12]; [46],-19.2%
same,inhibition,[12]; [47],-54.4%
same,inhibition,[12]; [48],12%
same,inhibition,[13]; [49],-3.82%
same,inhibition,[13]; at 0.5 µM,-19.6% (inactive)
same,inhibition,[13]; [50],4%
same,inhibition,[14]; at 0.5 µM,-18.2% (inactive)
same,inhibition,[14]; [51],-17.6%
same,inhibition,[14]; [52],-13.1%
same,inhibition,[15]; at 0.5 µM,-33.9% (inactive)
same,inhibition,[15]; [53],-18.2%
same,inhibition,"[15]; cisplatin combination, at 5 µM",3.57%
same,inhibition,[15]; [54],-9.17%
same,inhibition,"[15]; single agent, at 5 µM",-31.7%
same,inhibition,[16]; at 0.5 µM,-20.6% (inactive)
same,inhibition,"[16]; cisplatin combo, at 5 µM",-44.8%
same,inhibition,[16]; [55],-8.2%
same,inhibition,[16]; [33],-22.5%
same,inhibition,"[16]; single agent, at 5 µM",-11.4%
same,inhibition,[17]; at 0.5 µM,-45.1% (inactive)
same,inhibition,[17]; [30],-21.9%
same,inhibition,[17]; [31],-60.2%
same,inhibition,"[17]; single agent, at 0.05 µM",-41.1%
same,inhibition,"[17]; single agent, at 5 µM",-1.1%
